We go through 33 compounds from ChEMBL document CHEMBL2218924, “A broad activity screen in support of a chemogenomic map for kinase signalling research and drug discovery” (Biochem J, 2013).

The experiment deals with Proto-oncogene tyrosine-protein kinase Src (Homo sapiens) (UniProt P12931). The conditions noted are these: at 1 µM.
Chain of Proto-oncogene tyrosine-protein kinase Src (Homo sapiens) (P12931 2-536 limits assumed): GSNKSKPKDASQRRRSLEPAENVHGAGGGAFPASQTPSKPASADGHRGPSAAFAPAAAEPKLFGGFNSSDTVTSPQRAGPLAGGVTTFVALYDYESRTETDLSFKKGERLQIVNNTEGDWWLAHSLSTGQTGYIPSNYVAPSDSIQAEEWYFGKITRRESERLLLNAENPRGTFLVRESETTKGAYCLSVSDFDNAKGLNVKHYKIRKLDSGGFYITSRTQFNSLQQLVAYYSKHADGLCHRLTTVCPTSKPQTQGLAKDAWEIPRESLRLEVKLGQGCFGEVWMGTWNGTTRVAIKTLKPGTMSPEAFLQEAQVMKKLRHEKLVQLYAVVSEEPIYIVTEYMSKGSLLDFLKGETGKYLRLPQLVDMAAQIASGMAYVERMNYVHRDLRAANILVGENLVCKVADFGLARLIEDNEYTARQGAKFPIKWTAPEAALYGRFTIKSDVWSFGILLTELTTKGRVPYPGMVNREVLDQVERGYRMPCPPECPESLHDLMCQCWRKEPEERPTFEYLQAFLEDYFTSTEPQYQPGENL
For `O=C1Nc2ccccc2/C1=C1/Nc2ccccc2/C1=N\OCCC(O)CO` (stereo not drawn), the residual activity amounted to 20%.

Take `CC(C)n1cnc2/c(=N/c3cccc(Cl)c3)nc(NCCO)[nH]c21`: the residual activity was 54%.

As to `N#C/C(=C(\N)Sc1ccc(N)cc1)c1ccccc1C(F)(F)F`, the residual activity was found to be 125%.

As to `CC#CC(=O)Nc1cc2c(Nc3ccc(F)c(Cl)c3)ncnc2cn1`, the residual activity is 89%.

Turning to `CO[C@H]1C[C@@H]2CC[C@@H](C)[C@@](O)(O2)C(=O)C(=O)N2CCCC[C@H]2C(=O)O[C@H]([C@H](C)C[C@@H]2CC[C@@H](O)[C@H](OC)C2)CC(=O)[C@H](C)/C=C(\C)[C@@H](O)[C@@H](OC)C(=O)[C@H](C)C[C@H](C)/C=C/C=C/C=C/1C`, the residual activity stood at 89%.

Take `c1ccc2c(-c3ccncc3)c[nH]c2c1`: the residual activity turned out to be 80%.

As to `Cc1cc(Nc2nc(-c3ccccc3)nc3ccccc23)n[nH]1`, the residual activity was 14%.

Consider `O=C1Nc2ccc(Br)cc2/C1=C\c1cc2c([nH]1)CCCC2`, for which the residual activity was 73%.

On to `Cc1nc(-c2ccccc2)c(-c2ccncc2)o1`, for which the residual activity came out at 113%.

In the case of `c1ccc(-c2n[nH]c3c2oc2ccccc23)cc1`, the residual activity was 86%.

Consider `O=C1NC(=O)c2c1c1c3ccccc3[nH]c1c1[nH]c3cc(Br)ccc3c21`, for which the residual activity came to 117%.

Consider `CCN(CC)C(=O)c1ccc(Nc2nc(OCC3CCCCC3)c3nc[nH]c3n2)cc1`, for which the residual activity was found to be 62%.

In the case of `Nc1n[nH]c2nnc(-c3c(-c4ccccc4)nn4ccccc34)cc12`, the residual activity is 103%.

`Cc1nc2cc3nc(-c4cccs4)cnc3cc2n1C`: the residual activity came out at 78%.

`COc1cccc(-c2cc(=O)c3ccccc3o2)c1N`: the residual activity came out at 113%.

As to `Cc1cncc2cccc(S(=O)(=O)N3CCCN(C(=O)CN)C[C@H]3C)c12`, the residual activity came to 86%.

In the case of `Oc1ccc(-c2nc(-c3ccc(F)cc3)c(-c3ccncc3)[nH]2)cc1`, the residual activity was 108%.

`Cc1cc2ncc(-c3ccccc3)nc2cc1C`: the residual activity stood at 83%.

`COc1cc2ncnc(Nc3ccc(NC(=O)c4ccccc4)cc3)c2cc1OC`: the residual activity is 83%.

Take `Cc1cccc(-c2[nH]c(C(C)(C)C)nc2-c2ccc3c(c2)OCO3)n1`: the residual activity came to 91%.

For the compound `Nc1cccc(-c2cc3c(Oc4cccc(O)c4)ncnc3[nH]2)c1`, the residual activity turned out to be 6%.

Consider `N#CC(C#N)=C(N)/C(C#N)=C/c1ccc(O)cc1`, for which the residual activity came out at 83%.

Consider `CN(C)CCCn1cc(C2=C(c3c[nH]c4ccccc34)C(=O)NC2=O)c2ccccc21`, for which the residual activity is 82%.

Take `c1ccc(-c2n[nH]cc2-c2ccnc3ccccc23)nc1`: the residual activity stood at 86%.

On to `COc1ccc(C(=O)Nc2sc3c(c2C(N)=O)CCCC3)cc1OC`, for which the residual activity worked out at 76%.

For `COc1cc2ncnc(Nc3ccc(O)c(Br)c3)c2cc1OC`, the residual activity worked out at 54%.

Take `N#Cc1cnc2cnc(NCc3cccnc3)cc2c1Nc1ccc(F)c(Cl)c1`: the residual activity was determined as 56%.

Take `CO[C@H]1[C@@H](OC)C[C@H](C)[C@@H](OC)C2=CC(=O)C=C(NC(=O)/C(C)=C/C=C/[C@H](OC)[C@@H](OC(N)=O)/C(C)=C/[C@@H]1C)C2=O`: the residual activity stood at 101%.

Regarding `CC(=O)c1ccc(N2CCOCC2)cc1O`, the residual activity was found to be 86%.

On to `Cc1ccc(S(=O)(=O)/C=C/C#N)cc1`, for which the residual activity worked out at 114%.

Turning to `N#CCCc1ccc2c(c1)-c1[nH]c3ccc([N+](=O)[O-])cc3c1CC(=O)N2`, the residual activity was 46%.

For `CC(=O)O/N=C1\C(=C2\C(=O)Nc3cc(Br)ccc32)Nc2ccccc21`, the residual activity turned out to be 22%.

For the compound `Nc1ccc2ncnc(NCCc3ccc(Oc4ccccc4)cc3)c2c1`, the residual activity came out at 110%.

The residual activity is the signal under treatment as a percentage of the control signal.
